# Measured values published in PubChem BioAssay (EPA / NIEHS).
# Results filed as inconclusive are left out. The source made the active and inactive calls. Rule for the calls, unless noted: active = hit-call score of the fitted dose curve at least 0.9, where 1 is the maximum; inconclusive = response in the unintended direction; inactive = score below 0.9.
# Experiments:
# [1] = Tanguay_ZF_120hpf_ActivityScore_legacy: (Legacy) Oregon State University Tanguay Lab 120 Hour Post-fertilization zebrafish Assay Score for Activity (AID 2283742);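 for AC50: dechorionated Tropical 5D wild-type zebrafish embryos held singly per well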
# Method in brief: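 Dechorionated 5D embryos, one per well, static exposure 6–120 hpf, 28C, sealed and dark; final DMSO 0.64% (vol/vol). Brightfield binary scoring of mortality plus 18 endpoints; gain-of-signal fit versus DMSO baseline.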
# [2] = CEETOX_H295R_MTT_cell_viability: Viability Assessment in the CeeTox HT-H295R MTT Assay (AID 2283718; active = hit-call score of the fitted dose curve at least 0.9, where 1 is the maximum; inactive = score below 0.9)
# Method in brief: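 Human H295R adrenal cells, prestimulated 48 h with 10 uM forskolin, were exposed 48 h to chemicals in 0.1% DMSO. Viability was measured in the same wells by MTT (0.5 mg/ml, 4 h, 37 C), absorbance 570/650 nm, as percent of controls.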
# [3] = STM_H9_OrnithineISnorm_perc: Stemina devTOX quickPredict H9 human embryonic stem cell (hESC)-based Assay for Ornithine (ORN) Metabolite Biomarker, Normalized (AID 2283712; active = hit-call score of the fitted dose curve at least 0.9, where 1 is the maximum; inactive = score below 0.9;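 note: ornithine released into spent medium during last day measured by mass spectrometry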)
# Method in brief: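 UPLC-HRMS readout: endogenous ornithine EIC area / 13C-ORN internal standard, then % of 0.1% DMSO median. H9 hESCs (pluripotent), 72h exposure, re-dosed with fresh media q24h; last 24-h spent media, deproteinized in 40% acetonitrile.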
# [4] = STM_H9_CystineISnorm_perc: Stemina devTOX quickPredict H9 human embryonic stem cell (hESC)-based Assay for Cystine (CYSS) Metabolite Biomarker, Normalized (AID 2283713; active = hit-call score of the fitted dose curve at least 0.9, where 1 is the maximum; inactive = score below 0.9)
# Method in brief: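 UPLC-HRMS read-out: endogenous cystine peak area in spent medium, normalized to isotope-labeled internal standard and to median of 0.1% DMSO controls. Pluripotent H9 cells, 72h exposure, daily medium/compound replenishment; medium from last 24h sampled.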
# [5] = test system: Thyroperoxidase (TPO), gene 445522; test: CCTE_Simmons_GUA_TPO: CCTE's Guaiacol Assay for Thyroperoxidase (TPO) Inhibition, Simmons Lab (AID 2283750)
# Experimental: CCTE_Simmons_GUA_TPO is a biochemical, single-readout assay that uses microsomes from porcine thyroid gland in a tissue-based cell-free assay. Measurements were taken 0.5 hour after chemical dosing in a 384-well plate.CCTE_Simmons_GUA_TPO is the assay component measured from the CCTE_Simmons_GUA_TPO assay. It is designed to make measurements of enzyme activity, a form of enzyme reporter, as detected with absorbance signals by enzyme activity technology. This is an orthogonal assay to CCTE_Simmons_AUR_TPO run for confirmation.Data from the assay component CCTE_Simmons_GUA_TPO was analyzed at the endpoint, CCTE_Simmons_GUA_TPO, in the positive analysis fitting direction relative to DMSO as the negative control and baseline of activity. […]
# The GUA assay has been described previously for both rat and pig thyroid microsomes (Chang and Doerge, 2000; Paul et al., 2013; Tietge et al., 2013). […] Guaiacol (10 ul; 35mM final assay concentration) was then added using a BMG Clariostar plate reader equipped with syringe injectors and incubated with test chemical exposure at 37C for 30s. […] The oxidation of guaiacol was monitored during the linear phase (first 80 seconds of the reaction) at 450nm, and the change in absorbance over this period was recorded for data analysis. […]
# [6] = ArunA_CellTiter_hNC: Viability Assessment in the ArunA Biomedical's Oris Neural Crest (hNC) Cell Migration Assay (AID 2283752)
# Method in brief: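 hNC cells (H9 ESC-derived), 60,000/well, Matrigel, LIF + bFGF medium; 16 h 37C attachment; 72 h compound in test medium; CellTiter Aqueous One read-out; loss-of-signal vs DMSO baseline.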
compound,measurement,setting,value
C=CN1CCCC1=O,outcome,[1],inactive
CCCCCCCC/C=C\CCCCCCCC(=O)OC[C@@H](O)[C@H]1OC[C@H](O)[C@H]1O,outcome,[1],inactive
O=C(O)c1cccc(C(=O)O)c1,outcome,[1],inactive
O=S(=O)(O)c1ccc(N=Nc2c(O)ccc3cc(S(=O)(=O)O)ccc23)cc1,outcome,[2],inactive
same,outcome,[1],inactive
OC[C@H]1O[C@@](CO)(O[C@H]2O[C@H](CO)[C@@H](O)[C@H](O)[C@H]2O)[C@@H](O)[C@@H]1O,outcome,[1],inactive
Cc1nccn1-c1ccc(Sc2cccc(C3(C(N)=O)CCOCC3)c2)cc1,outcome,[1],inactive
CCCCCCCCCCCCCCO,outcome,[2],inactive
same,outcome,[1],inactive
C[C@]12C=CC(=O)C=C1CC[C@H]1[C@@H]3C[C@@H](O)[C@](O)(C(=O)CO)[C@@]3(C)C[C@H](O)[C@@]12F,outcome,[3],inactive
same,outcome,[4],inactive
same,outcome,[2],inactive
same,AC50,[1],0.00064 µM (active)
CCCOc1ccc(S(=O)(=O)N2CCN(CC)CC2)cc1-c1nc2c(CC)n(Cc3ccccn3)nc2c(=O)[nH]1,outcome,[2],inactive
same,outcome,[1],inactive
CC(=O)c1ccccc1,outcome,[1],inactive
Cc1ccc(S(=O)(=O)NC(=O)NN2CCCCCC2)cc1,outcome,[1],inactive
c1ccc2ncccc2c1,outcome,[1],inactive
CC(C)CC(C)O (centres undefined),outcome,[1],inactive
OCCOCCOCCO,outcome,[1],inactive
NNC(=O)c1ccncc1,outcome,[1],inactive
same,AC50,[5],20.7 µM (active)
CCCCCCCCN(C)C,outcome,[2],inactive
same,outcome,[1],inactive
CC1(C)C(=O)N(Cl)C(=O)N1Cl,outcome,[1],inactive
c1ccc2c(c1)-c1cccc3c1c-2cc1ccccc13,outcome,[2],inactive
same,outcome,[1],inactive
O=C(NO)C1(NS(=O)(=O)c2ccc(Oc3ccc(F)cc3)cc2)CCOCC1,outcome,[1],inactive
OCc1c[nH]c2ccccc12,outcome,[2],inactive
OC[C@H]1O[C@@H]2O[C@H]3[C@H](O)[C@@H](O)[C@@H](O[C@H]4[C@H](O)[C@@H](O)[C@@H](O[C@H]5[C@H](O)[C@@H](O)[C@@H](O[C@H]6[C@H](O)[C@@H](O)[C@@H](O[C@H]7[C@H](O)[C@@H](O)[C@@H](O[C@H]1[C@H](O)[C@H]2O)O[C@@H]7CO)O[C@@H]6CO)O[C@@H]5CO)O[C@@H]4CO)O[C@@H]3CO,outcome,[1],inactive
CCn1nc(C)c2c1C(=O)NCC(c1ccc(O)cc1)=N2,outcome,[2],inactive
same,outcome,[1],inactive
CCCCCCOC(=O)CC(CC(=O)OCCCCCC)(OC(=O)CCC)C(=O)OCCCCCC,outcome,[1],inactive
CC(C)CCCCCCOC(=O)C1CCCCC1C(=O)OCCCCCCC(C)C (centres undefined),outcome,[1],inactive
NC(N)=O,outcome,[1],inactive
CCc1cccc(CC)c1N,outcome,[1],inactive
CNC(C)=O,outcome,[1],inactive
CCCCCOC(C)=O,outcome,[1],inactive
O=C(O)c1ccc2c(c1)nc(C(=O)NC1CCN(C3CC3)CC1)n2Cc1cc(-c2ccc(Cl)s2)on1,outcome,[1],inactive
COCc1nnc(-c2ccc[n+]([O-])c2)n1-c1c(Cl)c(Cl)cc2[nH]c(=O)c(=O)[nH]c12,outcome,[1],inactive
CCCCCCCCCC,outcome,[3],inactive
same,outcome,[4],inactive
same,outcome,[1],inactive
same,outcome,[6],inactive
